Experimental data: the supplement of paper PMC10849652
Targets with a hit are over-represented here; the source holds about 7,900 in all. About 0.6% of all pairs of compound and target were hits.

Key:
Experiment in all cases: log2 fold change, soluble protein after heating vs DMSO (PISA); higher = thermal stabilisation; K562 cells, 10 uM, 30 min; active = over 0.2 and 3.5 SD of the protein, either way, in both replicates (recomputed)
sotrastaurin = compound: CN1CCN(c2nc(C3=C(c4c[nH]c5ccccc45)C(=O)NC3=O)c3ccccc3n2)CC1 [sotrastaurin]
In short: (§1)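 K562 cells at 2×10^6 cells/mL were exposed to 10 μM compound for 30 min, then aliquots were heated for 3 min across 48°C-58°C, pooled, and extracted in PBS containing 0.5% NP-40 at 4°C. The supernatant after 21,000xg for 90 min was taken as soluble protein and measured by TMTpro 16plex LC-MS/MS with channel sums equalised. Thermal stability is reported relative to control samples, with values from duplicates. Fold changes are given on a log2 scale.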

rucaparib = compound: CNCc1ccc(-c2[nH]c3cc(F)cc4c3c2CCNC4=O)cc1 [rucaparib]
In short: as §1

encorafenib = compound: COC(=O)N[C@@H](C)CNc1nccc(-c2cn(C(C)C)nc2-c2cc(Cl)cc(NS(C)(=O)=O)c2F)n1 [encorafenib]
In short: as §1

filanesib = compound: CON(C)C(=O)N1N=C(c2cc(F)ccc2F)S[C@@]1(CCCN)c1ccccc1 [filanesib]
In short: as §1

alisertib = compound: COc1cc(Nc2ncc3c(n2)-c2ccc(Cl)cc2C(c2c(F)cccc2OC)=NC3)ccc1C(=O)O [alisertib]
In short: as §1

[1] = compound: COc1cc2nc(-c3cc(F)ccc3O)nc(N[C@@H]3CNC[C@H]3C(C)(C)O)c2cc1OC
In short: as §1

gefitinib = compound: COc1cc2ncnc(Nc3ccc(F)c(Cl)c3)c2cc1OCCCN1CCOCC1 [gefitinib]
In short: as §1

[2] = compound: COc1cccc2cc(-c3nc([C@H]4CC[C@H](C(=O)O)CC4)n4ncnc(N)c34)[nH]c12
In short: as §1

lapatinib = compound: CS(=O)(=O)CCNCc1ccc(-c2ccc3ncnc(Nc4ccc(OCc5cccc(F)c5)c(Cl)c4)c3c2)o1 [lapatinib]
In short: as §1

pictilisib = compound: CS(=O)(=O)N1CCN(Cc2cc3nc(-c4cccc5[nH]ncc45)nc(N4CCOCC4)c3s2)CC1 [pictilisib]
In short: as §1

alvocidib = compound: CN1CC[C@H](c2c(O)cc(O)c3c(=O)cc(-c4ccccc4Cl)oc23)[C@H](O)C1 [alvocidib]
In short: as §1

Tubastatin A = compound: CN1CCc2c(c3ccccc3n2Cc2ccc(C(=O)NO)cc2)C1 [Tubastatin A]
In short: as §1

[3] = compound: CNC(=O)C1=CC=CC=C1NC2=NC(=NC=C2Cl)NC3=C(C=C(C=C3)N4CCOCC4)OC
In short: as §1

defactinib = compound: CNC(=O)c1ccc(Nc2ncc(C(F)(F)F)c(NCc3nccnc3N(C)S(C)(=O)=O)n2)cc1 [defactinib]
In short: as §1

[4] = compound: COC(=O)[C@H](CCSC)NC(=O)C1=C(C=C(C=C1)NC[C@H](CS)N)C2=CC=CC=C2
In short: as §1

zotarolimus = compound: CO[C@H]1C[C@@H]2CC[C@@H](C)[C@@](O)(O2)C(=O)C(=O)N2CCCC[C@H]2C(=O)O[C@H]([C@H](C)C[C@@H]2CC[C@H](n3cnnn3)[C@H](OC)C2)CC(=O)[C@H](C)/C=C(\C)[C@@H](O)[C@@H](OC)C(=O)[C@H](C)C[C@H](C)/C=C/C=C/C=C/1C [zotarolimus]
In short: as §1

[5] = compound: COC1=CC=C(C=C1)CN2C=CC3=C2C=C(C=C3)C(=O)NO
In short: as §1

idasanutlin = compound: COc1cc(C(=O)O)ccc1NC(=O)[C@@H]1N[C@@H](CC(C)(C)C)[C@](C#N)(c2ccc(Cl)cc2F)[C@H]1c1cccc(Cl)c1F [idasanutlin]
In short: as §1

saracatinib = compound: CN1CCN(CCOc2cc(OC3CCOCC3)c3c(Nc4c(Cl)ccc5c4OCO5)ncnc3c2)CC1 [saracatinib]
In short: as §1

[6] = compound: CNc1nc(-c2ccc3c(N)n[nH]c3c2)cc(N2C[C@@H](C(=O)NC3CCCCC3)CC[C@H]2C)n1
In short: as §1

Measured: log2 fold change

NA (UniProt B2RBV5)
UniProt B2RBV5, sequence (B2RBV5 whole entry, looked up): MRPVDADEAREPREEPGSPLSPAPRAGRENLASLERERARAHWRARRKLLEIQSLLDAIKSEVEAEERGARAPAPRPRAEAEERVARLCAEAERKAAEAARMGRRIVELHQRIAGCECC
inactive: sotrastaurin -0.057 | rucaparib -0.16 | encorafenib -0.09 | filanesib 0.081 | alisertib -0.043 | [1] 0.001 | gefitinib -0.33 | [2] 0.028 | lapatinib -0.243 | pictilisib 0.061

NOS1AP (UniProt O75052)
UniProt O75052, sequence (O75052 whole entry, looked up): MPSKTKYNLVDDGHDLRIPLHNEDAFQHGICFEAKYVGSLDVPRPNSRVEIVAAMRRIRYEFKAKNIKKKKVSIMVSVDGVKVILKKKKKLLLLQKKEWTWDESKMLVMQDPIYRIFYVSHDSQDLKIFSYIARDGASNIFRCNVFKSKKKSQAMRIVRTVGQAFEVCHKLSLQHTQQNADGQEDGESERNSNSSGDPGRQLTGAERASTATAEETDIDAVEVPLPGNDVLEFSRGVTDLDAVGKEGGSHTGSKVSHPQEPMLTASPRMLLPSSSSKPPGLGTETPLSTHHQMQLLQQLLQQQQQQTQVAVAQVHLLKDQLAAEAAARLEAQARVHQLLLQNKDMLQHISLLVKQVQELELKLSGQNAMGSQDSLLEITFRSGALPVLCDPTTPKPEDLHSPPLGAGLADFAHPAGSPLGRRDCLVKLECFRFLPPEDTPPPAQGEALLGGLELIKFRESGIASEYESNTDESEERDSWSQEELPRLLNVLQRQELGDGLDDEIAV
inactive: alvocidib 0.179 | Tubastatin A -0.112 | [3] -0.089 | defactinib 0.193 | rucaparib -0.403 | encorafenib 0.092 | [4] -0.074 | zotarolimus -0.098 | alisertib 0.353 | [1] -0.09 | [2] -0.118 | lapatinib -0.1

NA (UniProt J3KR12)
inactive: [5] 0.123 | alisertib -0.116 | gefitinib -0.134 | [2] 0.077

MITF (UniProt O75030)
inactive: sotrastaurin -0.08 | [3] 0.034 | defactinib 0.111 | rucaparib -0.186 | encorafenib -0.058 | [4] 0.064 | [5] 0.122 | filanesib 0.106 | idasanutlin -0.042 | alisertib 0.008 | gefitinib -0.13 | [2] 0 | pictilisib -0.397

ORC3 (UniProt Q9UBD5)
UniProt Q9UBD5, sequence (Q9UBD5 whole entry, looked up): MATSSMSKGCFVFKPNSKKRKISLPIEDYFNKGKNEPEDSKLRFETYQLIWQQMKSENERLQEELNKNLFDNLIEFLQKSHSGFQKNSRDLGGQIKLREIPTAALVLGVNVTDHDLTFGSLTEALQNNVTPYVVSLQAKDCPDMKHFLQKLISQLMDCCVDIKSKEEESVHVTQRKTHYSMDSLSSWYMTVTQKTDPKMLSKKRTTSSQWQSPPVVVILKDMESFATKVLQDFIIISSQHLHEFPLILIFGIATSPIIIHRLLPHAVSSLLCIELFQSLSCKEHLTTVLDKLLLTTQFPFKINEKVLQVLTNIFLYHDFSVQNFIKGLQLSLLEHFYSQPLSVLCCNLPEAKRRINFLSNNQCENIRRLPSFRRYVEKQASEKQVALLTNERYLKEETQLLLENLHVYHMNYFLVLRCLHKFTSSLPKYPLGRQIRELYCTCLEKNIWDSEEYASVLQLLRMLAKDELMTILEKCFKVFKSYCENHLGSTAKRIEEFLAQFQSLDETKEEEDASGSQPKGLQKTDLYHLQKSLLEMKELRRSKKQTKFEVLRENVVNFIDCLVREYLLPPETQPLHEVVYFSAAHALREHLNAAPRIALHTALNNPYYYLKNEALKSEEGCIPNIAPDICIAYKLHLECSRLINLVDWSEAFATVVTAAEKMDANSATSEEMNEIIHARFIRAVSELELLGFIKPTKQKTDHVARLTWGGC
inactive: rucaparib 0.061 | encorafenib 0.032 | idasanutlin -0.167

MMADHC (UniProt Q9H3L0)
UniProt Q9H3L0, sequence (Q9H3L0 whole entry, looked up): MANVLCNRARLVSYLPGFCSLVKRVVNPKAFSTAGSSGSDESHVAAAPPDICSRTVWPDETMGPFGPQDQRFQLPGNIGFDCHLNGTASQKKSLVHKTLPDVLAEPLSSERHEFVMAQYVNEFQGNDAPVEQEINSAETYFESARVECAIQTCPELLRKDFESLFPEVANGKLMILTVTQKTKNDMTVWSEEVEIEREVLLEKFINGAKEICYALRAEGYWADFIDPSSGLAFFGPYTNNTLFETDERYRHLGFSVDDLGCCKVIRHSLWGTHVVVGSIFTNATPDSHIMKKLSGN
inactive: saracatinib -0.044 | alvocidib 0.031 | Tubastatin A 0.07 | [3] -0.011 | defactinib -0.061 | rucaparib 0.139 | [6] 0.062 | encorafenib -0.031 | [4] -0.011 | [5] -0.031 | zotarolimus 0.102 | idasanutlin -0.135 | alisertib 0.006 | [1] 0.056 | gefitinib 0.305 | [2] 0.013 | lapatinib 0.176 | pictilisib -0.114

OXR1 isoform 2 (UniProt Q8N573)
UniProt Q8N573, sequence (Q8N573 whole entry, looked up): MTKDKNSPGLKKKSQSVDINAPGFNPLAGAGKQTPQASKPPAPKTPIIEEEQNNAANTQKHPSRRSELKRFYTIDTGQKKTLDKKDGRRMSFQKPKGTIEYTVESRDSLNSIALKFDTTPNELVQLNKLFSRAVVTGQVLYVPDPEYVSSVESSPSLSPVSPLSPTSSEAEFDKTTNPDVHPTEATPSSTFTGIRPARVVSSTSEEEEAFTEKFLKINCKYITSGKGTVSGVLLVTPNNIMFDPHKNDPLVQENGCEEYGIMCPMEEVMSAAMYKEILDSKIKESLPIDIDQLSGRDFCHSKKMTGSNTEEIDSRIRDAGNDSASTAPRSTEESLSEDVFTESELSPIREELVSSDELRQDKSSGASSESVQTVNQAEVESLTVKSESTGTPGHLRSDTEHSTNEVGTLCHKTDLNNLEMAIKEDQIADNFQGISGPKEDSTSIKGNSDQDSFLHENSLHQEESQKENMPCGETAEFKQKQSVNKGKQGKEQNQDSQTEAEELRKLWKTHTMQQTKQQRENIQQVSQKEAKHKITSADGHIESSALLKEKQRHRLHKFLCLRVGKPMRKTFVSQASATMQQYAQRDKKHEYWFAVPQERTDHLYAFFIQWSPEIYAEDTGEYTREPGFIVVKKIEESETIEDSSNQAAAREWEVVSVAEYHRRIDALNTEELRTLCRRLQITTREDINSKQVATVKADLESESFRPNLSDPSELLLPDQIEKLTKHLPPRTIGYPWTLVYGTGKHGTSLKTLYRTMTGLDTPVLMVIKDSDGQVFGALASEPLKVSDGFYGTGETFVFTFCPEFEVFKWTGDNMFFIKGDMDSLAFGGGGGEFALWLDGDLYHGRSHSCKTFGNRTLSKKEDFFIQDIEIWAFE
inactive: saracatinib -0.138 | alvocidib 0.051 | Tubastatin A -0.038 | defactinib -0.067 | rucaparib -0.008 | [6] 0.092 | encorafenib -0.022 | [4] 0.047 | [5] -0.175 | zotarolimus -0.014 | idasanutlin -0.009 | [1] 0.018 | gefitinib 0.014 | lapatinib -0.061 | pictilisib -0.073

MXRA7 isoform 3 (UniProt P84157)
inactive: [1] 0.077 | lapatinib -0.27

MYSM1 (UniProt Q5VVJ2)
UniProt Q5VVJ2, sequence (Q5VVJ2 whole entry, looked up): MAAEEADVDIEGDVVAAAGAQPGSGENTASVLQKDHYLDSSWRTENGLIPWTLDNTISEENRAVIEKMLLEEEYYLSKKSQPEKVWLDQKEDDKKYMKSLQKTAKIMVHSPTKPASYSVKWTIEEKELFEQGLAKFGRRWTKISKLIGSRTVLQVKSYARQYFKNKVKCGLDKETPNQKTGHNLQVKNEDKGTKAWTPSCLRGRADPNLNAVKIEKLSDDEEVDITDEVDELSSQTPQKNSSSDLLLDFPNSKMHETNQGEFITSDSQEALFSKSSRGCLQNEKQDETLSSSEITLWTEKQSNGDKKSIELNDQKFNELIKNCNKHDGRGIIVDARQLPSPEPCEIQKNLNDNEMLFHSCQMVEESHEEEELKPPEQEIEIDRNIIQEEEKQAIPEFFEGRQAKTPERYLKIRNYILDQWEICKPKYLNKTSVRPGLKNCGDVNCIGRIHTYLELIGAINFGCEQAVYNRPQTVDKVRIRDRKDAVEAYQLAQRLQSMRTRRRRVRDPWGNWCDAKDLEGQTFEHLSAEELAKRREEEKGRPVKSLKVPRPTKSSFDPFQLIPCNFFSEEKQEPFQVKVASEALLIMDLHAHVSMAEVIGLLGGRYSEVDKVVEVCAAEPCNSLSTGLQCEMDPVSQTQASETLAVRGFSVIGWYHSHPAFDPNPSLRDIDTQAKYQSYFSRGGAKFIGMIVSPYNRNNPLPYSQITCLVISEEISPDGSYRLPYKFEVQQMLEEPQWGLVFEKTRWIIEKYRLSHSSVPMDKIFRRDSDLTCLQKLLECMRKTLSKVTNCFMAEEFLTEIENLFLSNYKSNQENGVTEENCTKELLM
inactive: sotrastaurin -0.294 | rucaparib 0.003 | encorafenib 0.13 | [5] -0.063 | filanesib -0.007

MT-ND2 (UniProt P03891)
inactive: saracatinib -0.183 | alvocidib -0.321 | Tubastatin A -0.044 | [3] 0 | defactinib -0.008 | [6] -0.295 | [4] 0.085 | [5] -0.029 | zotarolimus 0.065 | idasanutlin -0.143 | alisertib 0.04 | [1] -0.131 | gefitinib 0.106 | [2] 0.074 | lapatinib -0.008 | pictilisib 0.139

NDUFB1 (UniProt O75438)
UniProt O75438, sequence (O75438 whole entry, looked up): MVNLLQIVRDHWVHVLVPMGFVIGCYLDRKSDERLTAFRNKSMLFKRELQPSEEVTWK
inactive: sotrastaurin 0.015 | alvocidib -0.042 | Tubastatin A -0.09 | [3] -0.01 | defactinib -0.021 | rucaparib -0.035 | encorafenib 0.001 | [4] 0.034 | [5] 0.031 | filanesib -0.029 | zotarolimus -0.055 | idasanutlin 0.029 | alisertib -0.062 | [1] -0.08 | gefitinib 0.083 | [2] 0.076 | lapatinib -0.028 | pictilisib -0.196

NEU3 isoform 2 (UniProt Q9UQ49)
inactive: sotrastaurin 0.004 | [3] 0.091 | filanesib -0.286 | [1] 0.301 | lapatinib -0.126

NA, A0A494C071
inactive: saracatinib 0.033 | alvocidib 0.062 | Tubastatin A -0.197 | defactinib 0.044 | rucaparib -0.359 | [6] -0.062 | encorafenib 0.027 | [4] 0.124 | [5] -0.265 | zotarolimus -0.011 | idasanutlin -0.392 | alisertib 0.016 | gefitinib 0.367 | [2] 0.143 | pictilisib 0.277

MYO19 (UniProt Q96H55)
active: pictilisib 0.567
inactive: saracatinib -0.066 | alvocidib 0.001 | [3] -0.046 | defactinib 0.093 | [6] 0.09 | [4] 0.103 | [5] -0.083 | zotarolimus 0.071 | idasanutlin -0.116 | [1] 0.081 | gefitinib 0.024 | lapatinib 0.276

NME2P1 (UniProt O60361)
inactive: sotrastaurin 0.057 | alvocidib 0.004 | Tubastatin A 0.059 | [3] -0.145 | defactinib 0.034 | encorafenib 0.003 | [4] -0.017 | [5] -0.256 | filanesib 0.058 | zotarolimus -0.111 | idasanutlin -0.367 | alisertib -0.089 | [1] 0.122 | gefitinib -0.01 | [2] 0.084 | lapatinib -0.075 | pictilisib -0.041
active: rucaparib -0.814

NUDT6 (UniProt P53370)
inactive: saracatinib 0.063 | alvocidib 0.165 | Tubastatin A 0.098 | [3] 0.014 | defactinib 0.066 | rucaparib -0.38 | [6] -0.023 | encorafenib -0.024 | [4] -0.087 | [5] 0.017 | zotarolimus -0.173 | alisertib 0.012 | [1] 0.175 | gefitinib -0.025 | [2] -0.084 | lapatinib -0.017

NIPSNAP2 (UniProt C9J7B1)
inactive: sotrastaurin -0.073 | filanesib 0.05 | idasanutlin -0.38 | alisertib -0.041 | [2] -0.047

MRM2 (UniProt Q9UI43)
inactive: saracatinib 0.173 | alvocidib -0.364 | Tubastatin A -0.07 | [3] 0.033 | defactinib -0.24 | [6] 0.004 | [4] 0.101 | zotarolimus 0.11 | [1] 0.078 | gefitinib 0.066 | lapatinib 0.108
active: idasanutlin 0.518

OGFOD2 (UniProt Q6N063)
UniProt Q6N063, sequence (Q6N063 whole entry, looked up): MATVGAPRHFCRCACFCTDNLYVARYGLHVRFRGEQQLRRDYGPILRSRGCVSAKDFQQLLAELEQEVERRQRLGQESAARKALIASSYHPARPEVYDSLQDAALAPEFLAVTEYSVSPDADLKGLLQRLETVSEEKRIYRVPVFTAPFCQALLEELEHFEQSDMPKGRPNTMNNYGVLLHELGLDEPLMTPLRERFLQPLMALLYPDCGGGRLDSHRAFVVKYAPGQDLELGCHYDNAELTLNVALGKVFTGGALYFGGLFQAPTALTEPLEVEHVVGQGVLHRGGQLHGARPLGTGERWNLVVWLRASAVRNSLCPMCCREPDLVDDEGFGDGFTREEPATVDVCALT
inactive: saracatinib 0.095 | alvocidib -0.035 | Tubastatin A -0.08 | [3] 0.094 | defactinib -0.076 | rucaparib -0.029 | [6] 0.009 | encorafenib 0.133 | [4] 0.032 | [5] -0.275 | zotarolimus 0.034 | idasanutlin 0.073 | alisertib 0.007 | gefitinib 0.071 | [2] -0.033 | pictilisib -0.144

PACRGL (UniProt Q8N7B6)
inactive: sotrastaurin -0.075 | filanesib 0.056

MOB3B (UniProt Q86TA1)
inactive: alvocidib -0.428 | Tubastatin A -0.03 | [3] -0.324 | defactinib -0.252 | [4] 0.078 | [5] 0.355 | zotarolimus -0.087 | idasanutlin -0.24 | alisertib -0.001 | [1] 0.04 | gefitinib 0.384 | [2] -0.011 | lapatinib -0.033 | pictilisib 0.067

NKTR (UniProt P30414)
active: [3] 0.939
inactive: alisertib 0.064 | [1] 0.295 | [2] 0.109 | lapatinib -0.173

NAP1L1 (UniProt B7Z9C2)
inactive: saracatinib -0.168 | [3] 0.041 | defactinib -0.117 | rucaparib -0.041 | [6] -0.706 | encorafenib -0.114 | [4] -0.007 | [5] -0.116 | idasanutlin -0.004 | alisertib 0.258 | gefitinib 0.03 | [2] 0.066 | pictilisib 0.111

MOB2 isoform 3 (UniProt Q70IA6)
UniProt Q70IA6, sequence (Q70IA6 whole entry, looked up): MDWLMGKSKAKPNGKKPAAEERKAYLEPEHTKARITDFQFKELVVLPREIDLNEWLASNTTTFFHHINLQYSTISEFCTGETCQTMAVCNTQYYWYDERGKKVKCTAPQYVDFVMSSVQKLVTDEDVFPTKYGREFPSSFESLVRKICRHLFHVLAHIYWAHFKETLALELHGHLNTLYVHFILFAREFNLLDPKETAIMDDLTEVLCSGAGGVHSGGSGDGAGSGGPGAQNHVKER
inactive: alvocidib -0.017 | Tubastatin A -0.073 | [3] -0.123 | zotarolimus 0.205 | alisertib -0.066 | [1] -0.184 | gefitinib 0.051 | [2] 0.02 | lapatinib 0.025 | pictilisib 0.06

NOLC1 isoform 3 (UniProt Q14978)
inactive: alvocidib 0.083 | [3] 0.018 | zotarolimus -0.013

MLH1 (UniProt P40692)
UniProt P40692, sequence (P40692 whole entry, looked up): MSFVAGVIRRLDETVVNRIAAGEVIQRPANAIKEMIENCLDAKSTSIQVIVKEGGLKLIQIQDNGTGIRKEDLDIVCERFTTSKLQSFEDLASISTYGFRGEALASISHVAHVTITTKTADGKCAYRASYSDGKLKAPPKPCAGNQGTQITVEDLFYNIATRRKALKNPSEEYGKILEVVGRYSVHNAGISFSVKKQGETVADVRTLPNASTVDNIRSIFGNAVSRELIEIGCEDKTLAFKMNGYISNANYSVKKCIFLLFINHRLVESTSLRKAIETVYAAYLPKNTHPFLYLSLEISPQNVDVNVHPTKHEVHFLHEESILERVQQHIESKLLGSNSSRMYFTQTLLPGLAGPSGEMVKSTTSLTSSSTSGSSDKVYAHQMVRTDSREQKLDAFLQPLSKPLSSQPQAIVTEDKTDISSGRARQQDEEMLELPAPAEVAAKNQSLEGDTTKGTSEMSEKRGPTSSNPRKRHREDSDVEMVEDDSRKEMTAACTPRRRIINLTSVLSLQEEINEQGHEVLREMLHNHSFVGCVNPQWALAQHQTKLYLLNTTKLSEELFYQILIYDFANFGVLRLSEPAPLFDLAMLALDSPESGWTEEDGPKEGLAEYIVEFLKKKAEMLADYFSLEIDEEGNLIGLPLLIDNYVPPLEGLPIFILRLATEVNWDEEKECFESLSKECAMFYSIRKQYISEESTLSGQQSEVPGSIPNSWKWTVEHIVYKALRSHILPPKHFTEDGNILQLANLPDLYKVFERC
inactive: saracatinib -0.103 | alvocidib -0.235 | Tubastatin A 0.158 | [6] -0.168 | zotarolimus 0.024 | idasanutlin 0.03 | alisertib -0.171 | [1] -0.135 | [2] -0.1 | lapatinib 0.091 | pictilisib 0.083

OVCA2 (UniProt Q8WZ82)
UniProt Q8WZ82, sequence (Q8WZ82 whole entry, looked up): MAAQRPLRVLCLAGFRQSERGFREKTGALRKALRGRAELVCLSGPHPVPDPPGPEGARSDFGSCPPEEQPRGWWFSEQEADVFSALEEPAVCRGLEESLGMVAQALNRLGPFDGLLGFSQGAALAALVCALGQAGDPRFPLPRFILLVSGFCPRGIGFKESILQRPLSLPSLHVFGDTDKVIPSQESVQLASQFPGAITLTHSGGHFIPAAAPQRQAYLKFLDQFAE
inactive: rucaparib 0.116 | encorafenib -0.052 | [5] -0.206 | idasanutlin -0.023 | alisertib 0.102 | [1] 0.201 | gefitinib -0.143 | [2] -0.318 | lapatinib -0.014 | pictilisib -0.176
